From PubChem
An excerpt weighted towards active compounds, which were near 3.8% of everything screened.
Wnt bcat act: Wnt/beta-catenin pathway activation; Wnt/beta-catenin reporter cell assay, activator, plate reader; 300,000 tested, 1.2% active; activation, % at 9.35 µM; in the data active = activation above about 30%, passing the limit was not always enough; inconclusive = no clear call, values can overlap the other calls;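 also: 0% = neutral control wells and 100% = positive control wells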
HSF1 inh: HSF1 inhibition; NIH3T3-HGL HSE-luciferase, MG132-induced, luminescence 8 h; active compounds read low; activity change, negative = inhibition, % at 7.5 µM (by protocol); 300,000 tested, 0.77% active;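 active = more than half of replicate wells show activity change below -50%, luminescence cut by over half; inconclusive = some wells, but at most half, below -50%; inactive = no replicate well below -50%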;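 also: luciferase reports HSF-1 transcriptional activity via heat shock element; 0% = median of DMSO wells and -100% = zero luminescence signal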
esBAF inh: blocks esBAF chromatin remodeling in mouse ES cells. Bmi1-luciferase knock-in reporter, 24 h; 100% = twice the neutral-well signal. reporter increase, % at 12.5 µM. 350,000 tested, 2% active; in the data active = activation above about 40%; inconclusive = no clear call, values can overlap the other calls;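 also: 0% = median of the plate's neutral control wells and 100% = double that signal; a rise in the Bmi1 reporter signal indicates esBAF inhibition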
MITF act: MITF TRPM1 promoter activation in melanoma cells; activation, % at 12.5 µM; 300,000 tested, 0.75% active; SK-MEL-5 TRPM1-promoter luciferase, 24 h; % of positive control, neutral wells = 0;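 active = mean activation of at least 80% with every replicate also reaching 80%; inconclusive = mean reaches 80% but some replicate falls short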;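 also: 0% = neutral control wells and 100% = parthenolide positive control wells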
HSF1 activator: increases HSF-1 driven luciferase reporter signal. NIH3T3-HGL HSF-1 luciferase reporter, MG132, 8 h; 100% = twice DMSO control signal. activation, % at 9 µM. AID 504408. 300,000 tested, 1.7% active;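 active = mean replicate activation of at least 50% with a set share of replicates each reaching 50%; inconclusive = only one of those two conditions met; inactive = mean below 50% and too few replicates reaching it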;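 also: 0% = median of the neutral control wells and 100% = twice that signal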
* marks the source's active call; other numbers are inactive results; ? = inconclusive; nt = no result shown; ! = not confirmed by another sample.

SMILES | Wnt bcat act | HSF1 inh | esBAF inh | MITF act | HSF1 activator
COc1ccc(NC(=O)c2[nH]c(C)c(C(C)=O)c2C)cc1S(=O)(=O)Nc1ccc(Br)cc1 | 8.1 | 36.6 | nt | -0.8 | 89.1*
CC(C)OC(=O)c1sc2nc(-c3ccccc3)ccc2c1N | 7.1 | -66.8* | -46.3 | -5.2 | -70.8
COc1ccc(-c2cc(C(=O)Nc3cc(OC)cc(C(=O)Nc4cccc(C(F)(F)F)c4)c3)[nH]n2)cc1 | -1.8 | 26.1 | 48.0*! | 9.4 | 39.0
COc1ccccc1S(=O)(=O)N[C@@H]1C=C[C@H](CC(=O)N2CCN(C)CC2)O[C@H]1CO | nt | nt | 5.4 | nt | nt
CN(C)/C=C(/C(=O)c1ccccc1Cl)S(=O)(=O)c1ccccc1 | nt | 7.8 | -6.0 | nt | 10.2
O=C(Nc1nccs1)c1ccc(-c2ccc(Cl)cc2)o1 | 52.2* | 25.2 | nt | 108.9* | 56.6*
C[C@@H]1CN([C@H](C)CO)C(=O)c2cc(NC(=O)Nc3cccc4ccccc34)ccc2O[C@@H]1CN(C)CC1CCCCC1 | nt | nt | -5.9 | nt | nt
Cc1ccc(C)c(OCC(=O)Nc2ccncc2)c1 | -1.1 | 8.3 | 3.7 | -6.9 | 18.4
CCOc1ccc(NC(=O)CN(c2ccc(OC)cc2)S(=O)(=O)c2cccs2)cc1 | 2.5 | nt | -3.0 | -6.4 | nt
COc1ccc(NC(=O)N(C)C[C@H]2OCCCC[C@H](C)Oc3ccc(NS(=O)(=O)c4cn(C)cn4)cc3C(=O)N([C@@H](C)CO)C[C@@H]2C)cc1 | nt | nt | 6.7 | nt | nt
COc1cccc(S(=O)(=O)N2C[C@H](O)COC[C@H]3O[C@H](CC(=O)N4CCOCC4)CC[C@@H]32)c1 | nt | nt | -3.5 | nt | nt
c1ccc(Nc2nc3ccccc3[nH]2)nc1 | 12.5 | 13.6 | ? | 42.6 | 62.4*
CCOc1ccc(C(=O)COC(=O)CNC(=O)C2CCCCC2)cc1 | -1.0 | nt | 2.8 | 4.2 | nt
COCCN(Cc1nc(-c2ccc(-c3ccccc3)cc2)oc1C)C(C)C | 15.6 | -26.9 | 65.2* | 35.5 | -35.1
Cn1c(-c2ccc(F)cc2)cnc1SCC(=O)N1CCCCC1 | 34.9* | 12.7 | -9.1 | nt | 37.2
Nc1ccc(Nc2nc3ccccc3[nH]2)cc1 | -0.1 | -1.9 | 3.6 | nt | 1.6
OCC[C@@H]1C[C@@H](O)[C@H](O)[C@]2(OCCc3ccccc32)O1 | 0.5 | -0.5 | -7.0 | 2.1 | 1.7
O=C(Nc1ccccc1)[C@@H]1[C@@H](CO)[C@@H]2Cn3c(cccc3=O)[C@@H]2N1Cc1ccccc1Cl | nt | nt | 8.8 | nt | nt
Cc1cccc(/C=C(\c2nc3ccccc3[nH]2)S(=O)(=O)c2ccccc2)c1 | 40.5* | 240.5 | 4.7 | -84.6 | 344.1*
O=C1C(Cl)=C(Nc2ccc3cn[nH]c3c2)C(=O)c2ccccc21 | -17.9 | -89.8* | -43.8 | -104.1 | -88.9
COc1c(C(=O)Nc2nccs2)ccc2ccccc12 | 37.2* | 12.6 | 41.7* | 57.0 | 20.3
CC(=O)Nc1nc(-c2ccc3c(c2)CCO3)cs1 | -2.4 | 10.5 | nt | 39.1 | 2.3
O=C(NCc1ccc2c(c1)OCO2)c1nc(S(=O)(=O)Cc2ccccc2F)ncc1Cl | -2.2 | 106.7 | -86.3 | -92.2 | 84.0*
CC(=O)Nc1cccc(NC(=O)c2cc3ccccc3o2)c1 | 50.6* | 28.3 | nt | ? | 39.9
COC(=O)c1sc(-c2ccc(Cl)cc2)cc1NC(=O)/C=C/C(=O)O | -2.9 | 41.7 | nt | nt | 66.2*
SMILES | Wnt bcat act | HSF1 inh | esBAF inh | MITF act | HSF1 activator
Cc1ccc(S(=O)(=O)Nc2ccc3c(c2)CC(=O)N([C@@H](C)CO)C[C@H](C)[C@H](CN(C)C(=O)Nc2ccc4c(c2)OCO4)O3)cc1 | nt | nt | 1.4 | nt | nt
Cc1cccc(CS(=O)(=O)Cc2ccc(C(=O)NCc3ccccc3)o2)c1 | -1.7 | 1.7 | -4.4 | 1.9 | 5.6
COc1ccc(C/C(C)=N/NC(=S)Nc2ccccc2)cc1 | 4.8 | -4.0 | 59.6* | 19.4 | 1.8
O=C(NCc1ccc2c(c1)OCO2)c1nc(S(=O)(=O)Cc2ccccc2)ncc1Cl | -1.2 | -88.8* | -34.6 | -52.5 | -89.3
Cc1cc(NC2CCCC2)n2ncc(-c3ccccc3)c2n1 | -0.4 | -67.2* | -44.5 | 17.5 | -74.3
CCOc1cccc(C2C(C(=O)c3ccco3)=C(O)C(=O)N2c2nnc(C)s2)c1 (stereo not drawn) | 90.4* | nt | 11.5 | 7.9 | nt
Cc1cc(/C=N\NC(=O)COc2cccc3cccnc23)c(C)n1-c1ccc(Br)cc1 | -2.8 | -1.6 | nt | -6.7 | -3.6
C[C@@H]1CCCCO[C@H](CN(C)S(=O)(=O)c2cccs2)[C@H](C)CN([C@@H](C)CO)C(=O)c2cc(NC(=O)Cc3ccccc3)ccc2O1 | nt | nt | 13.9 | nt | nt
COCC(=O)Nc1ccc2c(c1)[C@@H]1C[C@@H](CC(=O)NCc3ccccc3OC)O[C@H](CO)[C@@H]1O2 | nt | nt | -1.0 | nt | nt
C/C(CC(=O)Nc1ccc([N+](=O)[O-])cc1)=N\NC(=O)c1ccccc1O | -0.5 | -3.2 | 44.7* | nt | -0.8
Cc1ccc(-c2nnc(-c3cccc4ccccc34)o2)cc1 | 0.9 | nt | 54.4* | 35.8 | nt
O=C(/C=C/Nc1ccc(F)cc1)c1ccc(Br)cc1 | 61.4* | 32.7 | nt | 47.3 | 65.4*
CN(C)/C=N/c1sc2c(c1C#N)CCCCC2 | 6.9 | 16.7 | 54.5* | 71.7 | 22.2
Nc1c2c(nc3sc4c(c13)CCCC4)-c1ccccc1CC2 | 42.3* | -14.4 | -13.9 | nt | -19.0
COc1ccc(-c2nc(SC)n(C(=O)c3ccco3)n2)cc1 | nt | 18.1 | nt | 28.9 | 30.8
CCN(CC)S(=O)(=O)c1ccc(C(=O)Nc2cc(C)on2)cc1 | 0.8 | -3.2 | 2.3 | 3.2 | -7.2
Cc1ccc(CC2SC(=Nc3ccccc3)N(c3ccccc3)C2=O)cc1 (stereo not drawn) | nt | 25.6 | nt | 12.4 | 59.2*
Cc1ccc(-c2nn(-c3ccccc3)cc2CO)cc1 | 13.9 | 1.0 | 90.1* | 69.2 | 16.9
Cc1cc(NCCCn2ccnc2)n2nc(C)c(-c3ccccc3)c2n1 | 15.9 | 1.5 | 46.7* | 66.1 | 25.1
CC=Cc1ccc2n(c1=O)C[C@@H]1[C@@H](CO)[C@H](C(=O)NCc3ccccn3)N(CC3CC3)[C@H]21 (mixture of isomers) | nt | nt | 1.1 | nt | nt
c1ccc(CNc2nc(NCc3ccccc3)c3ccccc3n2)cc1 | nt | -59.8* | nt | nt | -64.6
COC(=O)c1ccc(Cn2nnc3ccccc32)cc1 | 0.2 | 7.6 | nt | 7.8 | 4.8
CO[C@H]1CN(C)C(=O)c2ccc(NC(=O)C3CC3)cc2OC[C@@H](C)N(C(=O)c2cccnc2)C[C@@H]1C | nt | nt | -1.0 | nt | nt
CC(=O)/C(=C/c1ccc(N(C)C)cc1)C(=O)c1ccccc1 | nt | 42.4 | nt | 5.3 | 81.4*
COc1ccc(C(=O)c2c[nH]cc2-c2ccccc2)cc1 | -1.4 | -56.5* | nt | 16.3 | -68.6
SMILES | Wnt bcat act | HSF1 inh | esBAF inh | MITF act | HSF1 activator
COc1ccc(/C=C/C(=O)Nc2ccccc2C(=O)O)cc1 | -2.1 | -39.5 | -19.8 | 2.9 | -43.0
O=C(O)c1ccc(/C=C(\c2nc3ccccc3[nH]2)c2nc3ccccc3s2)cc1 | 41.6* | 14.8 | nt | -7.2 | 22.1
COc1ccc(-c2nnc(-c3cc4ccccc4oc3=O)o2)cc1 | nt | -0.9 | 11.9 | 55.4 | -1.4
CC(=O)n1c2ccccc2c2nc3ccccc3nc21 | nt | 1.6 | 72.0* | 23.5 | 13.8
C/C=C/c1ccc2c(c1)O[C@H](CN(C)Cc1ccc(F)cc1)[C@H](C)CN([C@H](C)CO)S2(=O)=O | nt | nt | -3.4 | nt | nt
C[C@@H]1CCCCO[C@@H](CN(C)C(=O)Nc2ccccc2)[C@@H](C)CN([C@H](C)CO)C(=O)c2cc(NS(=O)(=O)c3cn(C)cn3)ccc2O1 | nt | nt | -0.5 | nt | nt
c1ccc(CNc2nc3ccccc3[nH]2)cc1 | 19.9 | 20.3 | 15.1 | 83.3* | 27.2
